Each structure is given as a SMILES string. Among all 30,000 compounds or so, about 190 (0.63%) were called active. This excerpt belongs to a sample that is enriched for actives. Unmarked numbers belong to inactive results. Rule as the data show it: active = viability loss activity score above about 50%; inconclusive = no clear call, values can overlap the other calls; inactive = below about 35%.

The assay can be described thus: cytotoxicity in HRASV12-transformed BJ fibroblasts – cell-based, luminescence, CellTiterGlo ATP, primary screen (AID 2275).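 Also: higher score means fewer live cells and less ATP luminescence.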 The note with it: BJeLR fibroblasts viability, 48 h, active compounds read high, concentration not given here; HRASV12, hTERT and SV40 LT/ST transformed unless noted. Background: In ATP-based viability assays light output follows the ATP content of the culture.
Take `c1ccc2c(c1)[I+]c1ccccc1-2`: the viability loss activity score was 73.2% (active). Take `CN[C@@H]1C[C@H]2O[C@@](C)([C@@H]1OC)n1c3ccccc3c3c4c(c5c6ccccc6n2c5c31)C(=O)NC4`: the viability loss activity score is 127% (active).

As to `CC(C)c1ccc2c(c1O)CC[C@H]1C3=C(CC[C@]21C)C(=O)OC3`, the viability loss activity score is 4.52%. For `CCOC(=O)[C@@H]1[C@@H]2NC(=O)N[C@@]1(C)Oc1ccccc12` the value was -1.85% [setting not given]; for `CN1C2C=C(N(C(=O)c3ccc(Cl)cc3)c3ccccc3)CC1CC2` (stereo not given), 0.717%; for `CCN(CC)C(=O)c1ccc(N(Cc2ccccc2Cl)S(C)(=O)=O)cc1`, 5.52%. For `CC1N=C(c2ccccc2)c2ccccc2N(CCCOc2ccc(F)cc2)C1=O` (stereo not given) the value was -3.72%; for `C[C@H]1CCC/C=C/C2C[C@H](O)C[C@H]2[C@H](O)/C=C\C(=O)O1` (stereo not given in full), 74.4% (active). With `CC(=O)Nc1nc(C)c(Oc2ccccc2)c(OC(=O)N(C)C)n1` the figure was -1.11%; with `CN1CC=C(c2noc(CCC(=O)Nc3ccc(F)cc3F)n2)CC1`, 2.02%; with `CC(C)(c1ccccc1)c1ccc(O)cc1`, 0.81%.

Turning to `CNC(=O)N(C)c1nnc(C(C)(C)C)s1`, the viability loss activity score was -2.35% [setting not given]. Take `COC1=C[C@@H]2[C@@H]3Cc4ccc(OC)c(O)c4[C@]2(CCN3C)CC1=O`: the viability loss activity score was 1.23% [setting not given]. Consider `O=C(O)C1C2CCC(O2)C1C(=O)N1CCN(C/C=C/c2ccccc2)CC1` (stereo not given), for which the viability loss activity score is 8.76%.

Take `CCCCCCCCCCCCCC(=O)O[C@@H]1[C@@H](C)[C@@]2(O)[C@@H](C=C(CO)C[C@]3(O)C(=O)C(C)=C[C@@H]23)[C@@H]2C(C)(C)[C@]12OC(C)=O`: the viability loss activity score is 4.17%. With `Cc1ccc(CSc2nnc(OC(=O)N(C)C)n2-c2cccc(Cl)c2)cc1` the figure was 5.26%. Turning to `Fc1ccc(CNC2=NCCS2)cc1`, the viability loss activity score is 2.3%. For `C[C@H]1O[C@@H](O[C@H]2CC[C@]3(CO)C4CC[C@]5(C)[C@@H](C6=CC(=O)OC6)CC[C@]5(O)[C@@H]4CC[C@H]3C2)[C@H](O)[C@H](O)[C@@H]1O[C@@H]1O[C@H](CO)[C@@H](O)[C@H](O)[C@H]1O` (stereo not given in full) the value was 109% (active); for `Fc1cccc(NC2=NCCS2)c1`, 7.57%. With `CC(C)[C@@]1(NC(=O)[C@@H]2CC3c4cccc5[nH]cc(c45)C[C@H]3N(C)C2)O[C@@]2(O)[C@@H]3CCCN3C(=O)[C@H](Cc3ccccc3)N2C1=O` (stereo not given in full) the figure was -5.08%.

The record behind these values is PubChem BioAssay AID2275 (Broad Institute, 2010).
